In PubChem BioAssay:
Results filed as inconclusive are left out. The source made the active and inactive calls.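 The calls were made as follows, unless noted: active = viability loss from added drug above about 55%, and viability with drug at most 40%, in both replicates (limit read from the data, passing the limit was not always enough); inconclusive = both conditions met in only one replicate; inactive = neither replicate meets both conditions.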

Columns and labels:
[1] = SK-BR-3 cell growth inhibitors, pilot screen, 24 h, human (AID 572;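 active = viability at or below 10% of carrier control in both of two separate runs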;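 also: compound exposure lasted between 18 and 24 h rather than exactly 24 h; 100% = carrier-treated control wells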); settings: SK-BR-3 viability, CellTiter-Glo luminescence, at 10 µM, stronger effect = lower value
[2] = HUVEC growth inhibition – cell-based, human, primary screen (AID 575;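 active = viability at or below 30% in both replicate assays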;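 also: 100% = median of untreated cell wells with 0.1% DMSO on each plate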); settings: HUVEC proliferation, CellTiter-Glo luminescence, 72 h; at 10 µM; stronger effect = lower value
[3] = growth inhibitors of H69AR lung tumor, primary screen, human, duplicate replicates (AID 580;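 active = viability at or under a set limit in both replicates, limit being median viability minus 3 SD, cut at about 48% in these data, passing the limit was not always enough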;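 also: 100% = mean luminescence of untreated wells and 0% = no signal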); settings: H69AR lung tumor cells viability, ATP luminescence, 72 h; at 10 µM; stronger effect = lower value
[4] = reversal of MRP1-mediated doxorubicin resistance, pilot screen, H69AR cells, doxorubicin co-treatment (AID 601); settings: CellTiter-Glo, 72 h, at 10 µM; for differential viability (reversal): stronger effect = higher value
[5] = 384-well plate pilot, post-Golgi transport modulator project, inhibition of yeast transport mutant growth (AID 636; in the data active = inhibition above about 31%); settings: absorbance 615 nm, about 18 h, stronger effect = higher value
[6] = growth suppression of yeast trafficking mutant, preliminary HTS, modulators of trafficking downstream of Golgi apparatus project, 1536-format plate, OD 615 nm (AID 637; in the data active = inhibition above about 30%); settings: yeast transport mutant growth, absorbance 615 nm, 18 h; stronger effect = higher value
[7] = OD615 S. cerevisiae growth inhibition, permissive medium, pilot counter-assay, permissive growth control for S. cerevisiae lifespan shortening project (AID 705;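 active = growth inhibition above 25% in both replicates, a cutoff set 3 SD above the mean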); settings: OD615, 24 h, at 10 µM, stronger effect = higher value
[8] = Restrictive medium S. cerevisiae growth inhibition, OD615, pilot screen of yeast lifespan reduction project, restrictive growth control (AID 706;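 active = growth inhibition above a set limit, 3 SD over mean compound inhibition, in both replicates, cut at about 43% in these data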;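 also: modified DeaD lifespan yeast strain shifted to restrictive glucose medium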); settings: OD615, 48 h, at 10 µM, stronger effect = higher value
[9] = viability gain of MRP-1-high H69AR cells under doxorubicin, pilot screen, MRP-1 activator project, CellTiter-Glo, duplicate (AID 807;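 active = viability increase at or above a cutoff of the median across tested compounds plus 3 SD, cut at about 8.5% in these data, passing the limit was not always enough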;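 also: compound pretreatment 18-22 h then 72 h combined with doxorubicin; 0% = doxorubicin alone and 100% = vehicle without doxorubicin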); settings: H69AR viability with doxorubicin, CellTiter-Glo luminescence; at 10 µM; stronger effect = higher value
[10] = growth suppression of beta-catenin knockout HCT116, pilot screen, human colon tumor cells (AID 823;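 active = cell viability at or below a set limit in both duplicate runs, the limit being the all-compound median minus 4 SD, cut at about 23% in these data, passing the limit was not always enough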;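 also: 0% = wells killed by 20 µM Hyamine and 100% = untreated DMSO cell wells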); settings: CellTiter-Glo, 60 h, at 10 µM, stronger effect = lower value
[11] = growth suppression of PTEN-deleted HCT116, pilot screen, cell-based, HCT116 clonal line, CellTiter-Glo (AID 824;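 active = viability at or below 27.92% in each of two runs, the all-compound median minus 4 SD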;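 also: 0% = 20 µM Hyamine control and 100% = vehicle cell control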); settings: 60 h, at 10 µM, stronger effect = lower value
[12] = inhibitors of the yeast RAM network, pilot screen, dse1pr::URA3 reporter, 5-FOA selection (AID 869;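 active = inhibition over a set limit, the all-compound mean plus 3 SD, in both replicate runs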;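 also: 0% = DMSO wells with no growth and 100% = 10 µM 1-NA-PP1 with full growth; RAM network block rescues cells from 5-FOA so hits raise OD615 growth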); settings: S. cerevisiae dse1pr::URA3 5-FOA growth, OD615, 2 d; at 10 µM; stronger effect = higher value; strain carries analog-sensitive mutant Cbk1 kinase
[13] = RAM signaling pathway blockade in yeast – S. cerevisiae, Pdr1DBD-CYC8 efflux-inhibited sensitized strain, primary screen (AID 1298;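 active = RAM network inhibition above 8.4% in each of two replicates, 3 SD over the compound average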;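 also: 0% = DMSO untreated cells without growth and 100% = 10 µM 1-NA-PP1 full growth; higher means more yeast growth rescued from 5-FOA killing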); settings: S. cerevisiae cbk1-as DSE1-URA3 strain, 5-FOA growth OD615, 2 d; at 50 µM; stronger effect = higher value
[14] = H69AR cells + 2 uM doxorubicin, measured here: viability with 2 uM doxorubicin, stronger effect = lower value
[15] = H69AR cells, compound alone cytotoxicity

Structure (SMILES)	viability [1]	viability [2]	viability [3]	differential viability (reversal) ([4]; H69AR cells + 2 uM doxorubicin)	viability [4, 14] [%]	viability [4, 15] [%]	inhibition [5]	inhibition [6]	growth inhibition [7]	growth inhibition [8]	viability increase [9]	viability [10]	viability [11]	inhibition [12]	RAM network inhibition [13]
O=C(C1CC1)N1CCc2cc(Br)cc(S(=O)(=O)N3CCOCC3)c21	98% (inactive)	88.5% (inactive)	90.6% (inactive)	10.4% (inactive)	80.1	90.6	-7.95% (inactive)	1.11% (inactive)	-11.8% (inactive)	-12.8% (inactive)	-5.31% (inactive)	91.9% (inactive)	83.2% (inactive)	1.35% (inactive)	2.33% (inactive)
O=C(CCn1[nH]c(=O)c2ccccc2c1=O)NCCO	78% (inactive)	118% (inactive)	89.3% (inactive)	-2.56% (inactive)	91.9	89.3	-7.07% (inactive)	-7.27% (inactive)	-16.2% (inactive)	-13.6% (inactive)	-0.03% (inactive)	102% (inactive)	102% (inactive)	0.26% (inactive)	0.2% (inactive)
O=C(O)CC(C(=O)Nc1cccc(C(F)(F)F)c1)C1CCCO1 (stereo not given)	76% (inactive)	108% (inactive)	97.6% (inactive)	3.26% (inactive)	94.3	97.6	-3.33% (inactive)	-8% (inactive)	-10.5% (inactive)	-6.54% (inactive)	1.01% (inactive)	104% (inactive)	100% (inactive)	-0.115% (inactive)	2.56% (inactive)
CCOC(=O)C1=C(CS(=O)(=O)c2ccc(F)c(C)c2)NC(=O)NC1c1ccc(O)c(O)c1 (stereo not given)	112% (inactive)	85.2% (inactive)	92.6% (inactive)	9.16% (inactive)	83.4	92.6	-4.13% (inactive)	-7.54% (inactive)	0.775% (inactive)	-9.4% (inactive)	-1.64% (inactive)	99.1% (inactive)	94.8% (inactive)	-0.51% (inactive)	1.66% (inactive)
C(=N\n1cnnc1)/c1cccc(OCCOc2ccccc2)c1	76% (inactive)	96.2% (inactive)	94.6% (inactive)	4.15% (inactive)	90.5	94.6	-4.53% (inactive)	2% (inactive)	-7.18% (inactive)	13.9% (inactive)	0.62% (inactive)	89% (inactive)	94.9% (inactive)	1.81% (inactive)	0.17% (inactive)
O=C(CCNS(=O)(=O)c1cccs1)Nc1ccccc1F	81% (inactive)	121% (inactive)	108% (inactive)	8.57% (inactive)	99.2	108	-6.49% (inactive)	0.55% (inactive)	-26.3% (inactive)	-12.8% (inactive)	-0.31% (inactive)	90.8% (inactive)	92.8% (inactive)	0.805% (inactive)	2.55% (inactive)
COc1ccc(NC(=O)CC2CCCCC2)cc1OC	96% (inactive)	94.6% (inactive)	103% (inactive)	12.8% (inactive)	90.2	103	-6% (inactive)	-1.09% (inactive)	-9.11% (inactive)	-10.4% (inactive)	-0.97% (inactive)	96.3% (inactive)	93.4% (inactive)	2.6% (inactive)	6.64% (inactive)
COc1ccccc1OCCNC(=O)c1cccs1	84% (inactive)	115% (inactive)	91.1% (inactive)	9.52% (inactive)	81.6	91.1	-3.33% (inactive)	-0.18% (inactive)	-6.5% (inactive)	3.83% (inactive)	0.85% (inactive)	97.9% (inactive)	103% (inactive)	1.21% (inactive)	7.11% (inactive)
CC12CCC(C(=O)N3CCN(C(=O)C45CCC(C)(C(=O)O4)C5(C)C)CC3)(OC1=O)C2(C)C	109% (inactive)	97.5% (inactive)	105% (inactive)	20.1% (inactive)	84.7	105	-3.47% (inactive)	-7.64% (inactive)	-17% (inactive)	-7.99% (inactive)	-0.17% (inactive)	102% (inactive)	94.1% (inactive)	1.42% (inactive)	0.26% (inactive)
O=C(COc1ccc(F)cc1)Nc1ccc(-n2cnnn2)cc1	103% (inactive)	107% (inactive)	93.1% (inactive)	12% (inactive)	81.1	93.1	-4% (inactive)	-1.27% (inactive)	2.42% (inactive)	2.31% (inactive)	3.62% (inactive)	102% (inactive)	100% (inactive)	0.61% (inactive)	0.57% (inactive)
